A short description of assay [1]: qHTS RealTime-Glo MT Cell Viability Assay in HEK293 cells - 16 hour (AID 1224872). Also: nearly all actives have a fitted effect of over 50% in size. Also: potency is read from the fitted curve at half-maximal effect. The procedure, abridged:
(§1)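 Quantitative high-throughput screen of the Tox21 10K library in HEK293: cells and RealTime-Glo reagents plated together, compound added at 5 h, luminescence monitored through 40 h at 37 C.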
On the technique in general: In qHTS, concentration-response curves come from the screen itself.

Assay [2] in a line: qHTS RealTime-Glo MT Cell Viability Assay in HepG2 cells - 8 hour (AID 1224873). Also: nearly all actives have a fitted effect of over 55% in size. In short, it runs like this: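 HepG2 cells (600/well) mixed with RealTime-Glo MT reagent, settled 5 h at 37 C/5% CO2 before compound addition. Nonlytic NanoLuc luminescence from viable-cell prosubstrate reduction read repeatedly during 40 h treatment at 37 C.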
Assay [3] can be described thus: qHTS RealTime-Glo MT Cell Viability Assay in HEK293 cells - 40 hour (AID 1224874). Also: nearly all actives have a fitted effect of over 50% in size. Also: potency is read from the fitted curve at half-maximal effect. The note with it: RealTime-Glo luminescence; max response: stronger effect = lower value. In short, it runs like this:
(§2)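 Luminescence readout at each listed time point; HEK293, 600 cells/well, RealTime-Glo MT reagent added with cells; compounds pinned (23 nL in DMSO) after 5 h at 37 C; continuous culture at 37 C.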

The nature of assay [4]: A CellTox Green Cytotoxicity Assay to monitor cytotoxicity in HEK293 cells - 24 hour (AID 1224875). Also: series mostly up to about 77 µM; nearly all actives have a fitted effect of over 45% in size. The procedure, abridged:
(§3)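 Read-out: fluorescence of a cell-impermeant cyanine dye staining DNA of dead cells, proportional to cytotoxicity. HEK293, 600 cells/well with reagent, compound (23 nL DMSO) added after 5 h; reads at 0, 8, 16, 24, 32, 40 h.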

Assay [5] can be described thus: A CellTox Green Cytotoxicity Assay to monitor cytotoxicity in HepG2 cells - 16 hour (AID 1224876). Also: nearly all actives have a fitted effect of over 45% in size. Also: potency is read from the fitted curve at half-maximal effect. In short, it runs like this:
(§4)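 HepG2, 600 cells/well premixed w/ CellTox Green; 5 h settle, 37 C/5% CO2; pintool cpd add (DMSO); 37 C, 40 h; fluorescence read at 0, 8, 16, 24, 32, 40 h.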

The nature of assay [6]: qHTS RealTime-Glo MT Cell Viability Assay in HepG2 cells - 32 hour (AID 1224877). Also: nearly all actives have a fitted effect of over 55% in size. The procedure, abridged:
(§5)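 Compound treatment began 5 h after plating HepG2 cells (600/well) with NanoLuc luciferase and prosubstrate. Plates stayed at 37 C for 40 h; luminescence was captured at six time points, 0 h through 40 h.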

Assay [7] is described as follows: A CellTox Green Cytotoxicity Assay to monitor cytotoxicity in HepG2 cells - 24 hour (AID 1224878). Also: nearly all actives have a fitted effect of over 45% in size. Also: potency is read from the fitted curve at half-maximal effect. The procedure, abridged: as §4
The nature of assay [8]: A CellTox Green Cytotoxicity Assay to monitor cytotoxicity in HepG2 cells - 40 hour (AID 1224879). Also: nearly all actives have a fitted effect of over 40% in size. Also: potency is read from the fitted curve at half-maximal effect. In short, it runs like this: as §4
The nature of assay [9]: qHTS RealTime-Glo MT Cell Viability Assay in HEK293 cells - 0 hour (AID 1224880). Also: top concentration of the series differs between compounds; nearly all actives have a fitted effect of over 45% in size. In short, it runs like this:
as §2

Assay [10] can be described thus: A CellTox Green Cytotoxicity Assay to monitor cytotoxicity in HEK293 cells - 32 hour (AID 1224881). Also: nearly all actives have a fitted effect of over 40% in size. Also: potency is read from the fitted curve at half-maximal effect. The procedure, abridged:
as §3

The nature of assay [11]: A CellTox Green Cytotoxicity Assay to monitor cytotoxicity in HepG2 cells - 0 hour (AID 1224882). Also: nearly all actives have a fitted effect of over 35% in size. Also: potency is read from the fitted curve at half-maximal effect. In short, it runs like this: as §4
Assay [12] is described as follows: A CellTox Green Cytotoxicity Assay to monitor cytotoxicity in HEK293 cells - 8 hour (AID 1224884). Also: nearly all actives have a fitted effect of over 35% in size. The procedure, abridged:
as §3

Assay [13] is described as follows: qHTS RealTime-Glo MT Cell Viability Assay in HepG2 cells - 16 hour (AID 1224885). Also: nearly all actives have a fitted effect of over 50% in size. In short, it runs like this: as §5
A short description of assay [14]: qHTS RealTime-Glo MT Cell Viability Assay in HEK293 cells - 24 hour (AID 1224886). Also: nearly all actives have a fitted effect of over 50% in size. Also: potency is read from the fitted curve at half-maximal effect. In short, it runs like this:
as §1

The nature of assay [15]: qHTS RealTime-Glo MT Cell Viability Assay in HEK293 cells - 8 hour (AID 1224887). In short, it runs like this: as §2
A short description of assay [16]: A CellTox Green Cytotoxicity Assay to monitor cytotoxicity in HEK293 cells - 16 hour (AID 1224888). Also: nearly all actives have a fitted effect of over 35% in size. In short, it runs like this:
as §3

Assay [17] is described as follows: qHTS RealTime-Glo MT Cell Viability Assay in HepG2 cells - 0 hour (AID 1224889). Also: nearly all actives have a fitted effect of over 50% in size. In short, it runs like this:
as §5

Assay [18] in a line: A CellTox Green Cytotoxicity Assay to monitor cytotoxicity in HepG2 cells - 8 hour (AID 1224890). Also: nearly all actives have a fitted effect of over 45% in size. Also: potency is read from the fitted curve at half-maximal effect. In short, it runs like this: as §4
A short description of assay [19]: qHTS assay to identify small molecule antagonists of the estrogen receptor alpha (ER-alpha) signaling pathway using the BG1 cell line in the presence of 0.1 nM 17-beta-estradiol - cell viability counter screen (AID 1259241). Also: nearly all actives have a fitted effect of over 40% in size. The procedure, abridged: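 Estradiol-stimulated (0.1 nM) VM7Luc4E2 cells exposed to compounds 22 hr; viability measured by fluorescence of cleaved CellTiter-Fluor substrate after 30 min.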

Assay [20] in a line: A CellTox Green Cytotoxicity Assay to monitor cytotoxicity in HepG2 cells - 32 hour (AID 1224883). Also: nearly all actives have a fitted effect of over 50% in size. Also: potency is read from the fitted curve at half-maximal effect. The procedure, abridged: as §4

Where “and” joins values, the source holds several entries; their conditions need not be identical. Equal values may be shown once. Inconclusive results are not listed. Some compounds were tested as several samples or in several runs, with calls that do not always agree. Calls of active or inactive are those of the source. Calls follow the shape of the dose curve; as a rule, active = well fitted curve in the direction sought with a large enough effect in the repeat runs; inconclusive = weak or mixed curves; inactive = no such curve, though single readings can be large; an effect the other way counts as inactive or inconclusive.
% is scaled to controls: 0 for no effect and ±100 for the full control effect.

In the case of `CCCCNS(=O)(=O)c1ccccc1`, the Potency entry in [1] was “inactive and 7.76 µM (active)”; in assay [3], 4.36 µM (active); in assay [14], “inactive and 6.16 µM (active)”. In addition, the Potency result in assay [2], in [4], in assay [5], in assay [6], in assay [7] and in [8] was “inactive” each time. Besides, the Potency result in assay [9], in [10], in [11], in [12], in [13] and in assay [15] was “inactive” throughout. The Potency result in [16], in assay [17], in assay [18] and in assay [19] was “inactive” each time. Moreover, the max response in [3] is -5.06% (inactive).
In the case of `CCC(C)CO` (stereo unspecified), the Potency entry in assay [1], in assay [2], in assay [4], in assay [6], in assay [9] and in [10] was “inactive” each time. Further, the Potency result in assay [12], in [13], in assay [15], in assay [16], in assay [17] and in [19] was “inactive” in each case. The Potency in [3] was 24.5 µM (active); in assay [5], “inactive and 38.9 µM (active)”; in [7] it was “inactive and 43.6 µM (active)”; in assay [8], “inactive and 43.6 µM (active)”; in assay [11], “inactive and 43.6 µM (active)”; in assay [20] it was “inactive and 43.6 µM (active)”. Also, the Potency result is “inactive and 24.5 µM (active)” in [14]; “inactive and 49 µM (active)” in [18]. In assay [3], the max response was 4.66% (inactive).
For the molecule `O=C=Nc1ccc(Cc2ccc(N=C=O)cc2)cc1`, the Potency result in assay [1], in assay [2], in assay [4], in [5], in [6] and in assay [7] was “inactive” each time. Also, the Potency entry in assay [8], in [9], in assay [10], in assay [11], in [20] and in [12] was “inactive” in each case. Also, the Potency entry in assay [13], in [14], in assay [15], in [16], in assay [17] and in assay [18] was “inactive” each time. Moreover, the max response in assay [3] is -12.4% (inactive) and 1.24% (inactive).
Consider `Cc1ccc(C)c(O)c1C`, for which the Potency result in assay [1], in assay [2], in [4], in assay [5], in [6] and in [7] was “inactive” in each case. Moreover, the Potency result in [8], in assay [9], in [10], in [11], in assay [20] and in assay [12] was “inactive” in each case. Also, the Potency result in assay [13], in assay [14], in assay [15], in assay [16], in assay [17] and in [18] was “inactive” in each case. The max response in [3] is 1.3% (inactive) and 2.18% (inactive).
Take `Nc1ccc(S(=O)(=O)Nc2cnc3ccccc3n2)cc1`: the Potency result in assay [1], in [2], in assay [4], in [5], in assay [6] and in assay [7] was “inactive” each time. The Potency result in [8], in assay [9], in assay [10], in assay [11], in assay [20] and in assay [12] was “inactive” each time. Moreover, the Potency entry in assay [13], in assay [14], in assay [15], in assay [16], in assay [17] and in assay [18] was “inactive” in each case. Moreover, the max response in assay [3] was -2.7% (inactive) and 1.7% (inactive).
For `CC(C(=O)O)c1cccc(C(=O)c2ccccc2)c1` (stereo unspecified), the Potency result in [1], in [2], in assay [4], in assay [5], in [6] and in assay [7] was “inactive” each time. For the same molecule, the Potency result in assay [8], in [9], in assay [10], in [11], in assay [20] and in assay [12] was “inactive” in each case. Besides, the Potency entry in assay [13], in assay [14], in assay [15], in assay [16], in assay [17] and in [18] was “inactive” throughout. Moreover, the Potency entry in assay [19] was “inactive”. Moreover, the max response in assay [3] was 9.55% (inactive) and 2.14% (inactive).
Take `O=CCCCC=O`: the Potency result in assay [1], in [2], in [4], in assay [5], in [6] and in assay [9] was “inactive” throughout. The Potency result in [10], in [12], in assay [13], in [15], in [16] and in assay [17] was “inactive” each time. Also, the Potency result in assay [18] and in [19] was “inactive” throughout. Besides, the Potency in assay [3] was 42.1 µM (active); in assay [14], 42.1 µM (active) and inactive. The max response in [3] is 3.08% (inactive).
As to `COc1ccc(C(=O)CC(=O)c2ccc(C(C)(C)C)cc2)cc1`, the Potency in assay [1] was 29.6 µM (active) and inactive; in [3] it was 29.6 µM (active); in assay [5], “inactive and 67.4 nM (active)”; in assay [7], “inactive and 75.6 nM (active)”; in assay [8], “inactive and 67.4 nM (active)”; in [11], “inactive and 75.6 nM (active)”. For the same molecule, the Potency in assay [14] was 29.6 µM (active) and inactive; in assay [18] it was “inactive and 75.6 nM (active)”. For the same molecule, the Potency entry in assay [2], in assay [4], in [6], in [9], in assay [10] and in assay [12] was “inactive” throughout. Also, the Potency result in assay [13], in [16], in [17] and in [19] was “inactive” in each case. The max response in assay [3] was -14% (inactive).
In the case of `Brc1cc(Oc2cc(Br)c(Br)c(Br)c2Br)c(Br)c(Br)c1Br`, the Potency result in assay [1], in assay [2], in assay [4], in [5], in assay [6] and in assay [7] was “inactive” each time. Moreover, the Potency entry in assay [8], in assay [9], in assay [10], in assay [11], in assay [20] and in assay [12] was “inactive” in each case. Moreover, the Potency result in assay [13], in assay [14], in assay [15], in assay [16], in [17] and in [18] was “inactive” throughout. Further, the max response in [3] was -1.03% (inactive) and -0.229% (inactive).
As for `CC(C)(C)NC(=O)[C@H]1CC[C@H]2[C@@H]3CC[C@H]4NC(=O)C=C[C@]4(C)[C@H]3CC[C@]12C`, the Potency result in assay [1], in [2], in assay [4], in assay [5], in assay [6] and in [7] was “inactive” each time. Moreover, the Potency result in assay [8], in assay [9], in [10], in assay [11], in [20] and in assay [12] was “inactive” each time. Further, the Potency result in [13], in assay [14], in assay [15], in assay [16], in assay [17] and in [18] was “inactive” in each case. In [3], the max response is -25.2% (inactive) and -19.5% (inactive).
With `CCCCC/C=C/C=C/C=O`, the Potency entry in assay [1], in assay [2], in assay [4], in assay [5], in assay [6] and in assay [7] was “inactive” each time. The Potency entry in assay [9], in [11], in [12], in [13], in assay [14] and in [15] was “inactive” each time. Moreover, the Potency entry in assay [16], in [17] and in assay [18] was “inactive” each time. The max response in [3] was -25% (inactive). Moreover, the Potency in assay [8] was 54.9 µM (active); in assay [10] it was 54.5 µM (active); in assay [20], 54.5 µM (active) and 54.9 µM (active).
Take `Nc1ncnc2nc[nH]c12`: the Potency result in [1], in [2], in assay [4], in assay [5], in [6] and in assay [7] was “inactive” in each case. In addition, the Potency entry in assay [8], in assay [9], in assay [10], in assay [11], in [20] and in assay [12] was “inactive” each time. Besides, the Potency result in assay [13], in [14], in assay [15], in assay [16], in assay [17] and in [18] was “inactive” in each case. Moreover, the Potency entry in assay [19] is “inactive”. The max response in assay [3] was 0.881% (inactive) and 2.65% (inactive).

Values taken from PubChem BioAssay (Tox21).
